Measurements from PubChem BioAssay AID1159580 (chemical genetic matrix, 2015).
Hit rate of the full screen: of about 5,500 compounds, about 2,000 (36%) were called active. Roughly 18% stayed inconclusive and do not appear here. Cut-off read from the data, not from the text of the source: active = normalized growth mostly below about 0.91 (no sharp cut-off); inconclusive = no clear call, values can overlap the other calls; inactive = mostly above about 0.92. The list shows a part of the results.

Assay: chemical genetic growth profiling, strain panel (AID 1159580);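 note: tested at 20 µM; growth read once vehicle control cultures reached saturation at 30 °C; 1 = growth at the plate median or of vehicle wells; lower values mean less growth of the strain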
Conditions: growth OD
[1] = S. cerevisiae deletion strains, locus YHR030C, strain SLT2, hits give low values
[2] = S. cerevisiae deletion strains, locus YJL187C, strain SWE1, hits give low values

Measured: normalized growth

COC(=O)[C@H](c1ccccc1Cl)N1CCc2sccc2C1
inactive: S. cerevisiae deletion strains, locus YAL021C, strain ccr4, hits give low values 0.993 | S. cerevisiae deletion strains, locus YAL026C, strain drs2, hits give low values 0.99 | S. cerevisiae deletion strains, locus YAL030W, strain snc1, hits give low values 0.982 | S. cerevisiae deletion strains, locus YBL061C, strain skt5, hits give low values 0.994 | S. cerevisiae deletion strains, locus YBR009C, strain hhf1, hits give low values 0.989 | S. cerevisiae deletion strains, locus YBR023C, strain chs3, hits give low values 0.981 | S. cerevisiae deletion strains, locus YBR171W, strain sec66, hits give low values 0.973 | S. cerevisiae deletion strains, locus YBR231C, strain swc5, hits give low values 0.998 | S. cerevisiae deletion strains, locus YBR279W, strain paf1, hits give low values 0.986 | S. cerevisiae deletion strains, locus YCL011C, strain gbp2, hits give low values 0.968 | S. cerevisiae deletion strains, locus YCL016C, strain dcc1, hits give low values 0.993 | S. cerevisiae deletion strains, locus YCL069W, strain vba3, hits give low values 0.991 | S. cerevisiae deletion strains, locus YCR088W, strain abp1, hits give low values 0.976 | S. cerevisiae deletion strains, locus YDL005C, strain med2, hits give low values 0.991 | S. cerevisiae deletion strains, locus YDL040C, strain nat1, hits give low values 0.961 | S. cerevisiae deletion strains, locus YDR001C, strain nth1, hits give low values 0.985 | S. cerevisiae deletion strains, locus YDR069C, strain doa4, hits give low values 1.01 | S. cerevisiae deletion strains, locus YDR137W, strain rgp1, hits give low values 0.912 | S. cerevisiae deletion strains, locus YDR159W, strain sac3, hits give low values 0.987 | S. cerevisiae deletion strains, locus YDR195W, strain ref2 0.971 | S. cerevisiae deletion strains, locus YDR297W, strain sur2, hits give low values 0.983 | S. cerevisiae deletion strains, locus YDR334W, strain swr1, hits give low values 0.995 | S. cerevisiae deletion strains, locus YDR335W, strain msn5, hits give low values 1.01 | S. cerevisiae deletion strains, locus YDR392W, strain spt3, hits give low values 0.984 | S. cerevisiae deletion strains, locus YEL003W, strain gim4, hits give low values 0.969 | S. cerevisiae deletion strains, locus YEL037C, strain rad23, hits give low values 0.981 | S. cerevisiae deletion strains, locus YEL061C, strain CIN8 (second series), hits give low values 0.98 | S. cerevisiae deletion strains, locus YER015W, strain faa2, hits give low values 0.986 | S. cerevisiae deletion strains, locus YER016W, strain bim1, hits give low values 0.98 | S. cerevisiae deletion strains, locus YER111C, strain swi4, hits give low values 0.972 | S. cerevisiae deletion strains, locus YER155C, strain BEM2 (second series), hits give low values 0.97 | S. cerevisiae deletion strains, locus YFR010W, strain ubp6, hits give low values 1 | S. cerevisiae deletion strains, locus YGL167C, strain pmr1, hits give low values 0.967 | S. cerevisiae deletion strains, locus YGL173C, strain kem1, hits give low values 0.979 | S. cerevisiae deletion strains, locus YGL227W, strain vid30, hits give low values 0.988 | S. cerevisiae deletion strains, locus YGL240W, strain doc1, hits give low values 0.989 | S. cerevisiae deletion strains, locus YGL253W, strain hxk2, hits give low values 1 | S. cerevisiae deletion strains, locus YHR013C, strain ard1, hits give low values 1.07 | S. cerevisiae deletion strains, locus YHR027C, strain rpn1, hits give low values 0.987 | [1] 0.961 | S. cerevisiae deletion strains, locus YHR079C, strain IRE1, hits give low values 0.956 | S. cerevisiae deletion strains, locus YHR142W, strain chs7, hits give low values 1.01 | S. cerevisiae deletion strains, locus YJL092W, strain hpr5, hits give low values 0.98 | S. cerevisiae deletion strains, locus YJL095W, strain BCK1 (second series), hits give low values 0.983 | S. cerevisiae deletion strains, locus YJL095W, strain BCK1, hits give low values 0.98 | S. cerevisiae deletion strains, locus YJL115W, strain asf1, hits give low values 1 | S. cerevisiae deletion strains, locus YJL129C, strain trk1, hits give low values 0.959 | S. cerevisiae deletion strains, locus YJL154C, strain vps35, hits give low values 0.97 | S. cerevisiae deletion strains, locus YJL164C, strain tpk1, hits give low values 0.976 | S. cerevisiae deletion strains, locus YJL166W, strain qcr8, hits give low values 0.991 | [2] 0.984 | S. cerevisiae deletion strains, locus YJR066W, strain TOR1, hits give low values 0.982 | S. cerevisiae deletion strains, locus YKL160W, strain elf1, hits give low values 0.988 | S. cerevisiae deletion strains, locus YKR026C, strain gcn3, hits give low values 1 | S. cerevisiae deletion strains, locus YKR091W, strain srl3, hits give low values 0.983 | S. cerevisiae deletion strains, locus YLL001W, strain dnm1, hits give low values 1.01 | S. cerevisiae deletion strains, locus YLL026W, hits give low values 0.977 | S. cerevisiae deletion strains, locus YLL041C, strain sdh2, hits give low values 0.991 | S. cerevisiae deletion strains, locus YLR027C, strain aat2, hits give low values 0.983 | S. cerevisiae deletion strains, locus YLR113W, strain HOG1, hits give low values 0.932 | S. cerevisiae deletion strains, locus YLR221C, strain rsa3, hits give low values 0.992 | S. cerevisiae deletion strains, locus YLR258W, strain gsy2, hits give low values 0.982 | S. cerevisiae deletion strains, locus YLR262C, strain YPT6 (second series), hits give low values 0.95 | S. cerevisiae deletion strains, locus YLR320W, strain mms22, hits give low values 0.963 | S. cerevisiae deletion strains, locus YLR342W, strain FKS1, hits give low values 0.982 | S. cerevisiae deletion strains, locus YLR357W, strain rsc2, hits give low values 1.09 | S. cerevisiae deletion strains, locus YLR370C, strain arc18, hits give low values 0.975 | S. cerevisiae deletion strains, locus YLR384C, strain iki3, hits give low values 0.975 | S. cerevisiae deletion strains, locus YML120C, strain ndi1, hits give low values 0.961 | S. cerevisiae deletion strains, locus YMR058W, strain fet3, hits give low values 0.989 | S. cerevisiae deletion strains, locus YMR125W, strain sto1, hits give low values 0.993 | S. cerevisiae deletion strains, locus YMR129W, hits give low values 0.979 | S. cerevisiae deletion strains, locus YMR205C, strain PFK2, hits give low values 0.971 | S. cerevisiae deletion strains, locus YMR231W, strain pep5, hits give low values 0.995 | S. cerevisiae deletion strains, locus YNL071W, strain lat1, hits give low values 0.968 | S. cerevisiae deletion strains, locus YNL183C, strain NPR1, hits give low values 0.941 | S. cerevisiae deletion strains, locus YNL209W, strain ssb2, hits give low values 0.998 | S. cerevisiae deletion strains, locus YNL248C, strain rpa49, hits give low values 1.07 | S. cerevisiae deletion strains, locus YNL322C, strain KRE1 (second series), hits give low values 0.981 | S. cerevisiae deletion strains, locus YNR049C, strain mso1, hits give low values 0.978 | S. cerevisiae deletion strains, locus YOR001W, strain rrp6, hits give low values 1 | S. cerevisiae deletion strains, locus YOR070C, strain gyp1, hits give low values 0.986 | S. cerevisiae deletion strains, locus YOR080W, strain dia2, hits give low values 0.994 | S. cerevisiae deletion strains, locus YOR083W, strain WHI5, hits give low values 0.981 | S. cerevisiae deletion strains, locus YOR106W, strain vam3, hits give low values 1.03 | S. cerevisiae deletion strains, locus YOR231W, strain MKK1, hits give low values 0.938 | S. cerevisiae deletion strains, locus YOR265W, strain rbl2, hits give low values 0.985 | S. cerevisiae deletion strains, locus YOR270C, strain vph1, hits give low values 1.02 | S. cerevisiae deletion strains, locus YOR290C, strain snf2, hits give low values 1.02 | S. cerevisiae deletion strains, locus YPL051W, strain arl3, hits give low values 0.992 | S. cerevisiae deletion strains, locus YPL078C, strain atp4, hits give low values 0.996 | S. cerevisiae deletion strains, locus YPL106C, strain sse1, hits give low values 0.987 | S. cerevisiae deletion strains, locus YPL240C, strain hsp82, hits give low values 0.986 | S. cerevisiae deletion strains, locus YPL256C, strain CLN2, hits give low values 0.894

Cc1nn(Cc2ccccc2Cl)c(=N)s1
inactive: S. cerevisiae deletion strains, locus YAL013W, strain DEP1, hits give low values 1.01 | S. cerevisiae deletion strains, locus YBR229C, strain ROT2, hits give low values 0.999 | S. cerevisiae deletion strains, locus YCL061C, strain MRC1, hits give low values 0.992 | S. cerevisiae deletion strains, locus YDL101C, strain DUN1, hits give low values 0.991 | S. cerevisiae deletion strains, locus YDL134C, strain PPH21, hits give low values 0.978 | S. cerevisiae deletion strains, locus YDR150W, strain NUM1, hits give low values 0.971 | S. cerevisiae deletion strains, locus YEL061C, strain CIN8, hits give low values 1.02 | S. cerevisiae deletion strains, locus YGR078C, strain PAC10, hits give low values 0.997 | S. cerevisiae deletion strains, locus YGR229C, strain SMI1, hits give low values 0.985 | [1] 0.959 | S. cerevisiae deletion strains, locus YHR087W, strain rtc3, hits give low values 0.972 | [2] 0.995 | S. cerevisiae deletion strains, locus YJR043C, strain POL32, hits give low values 0.991 | S. cerevisiae deletion strains, locus YJR075W, strain HOC1, hits give low values 0.99 | S. cerevisiae deletion strains, locus YLR039C, strain RIC1, hits give low values 0.939 | S. cerevisiae deletion strains, locus YLR058C, strain SHM2 (second series), hits give low values 1.01 | S. cerevisiae deletion strains, locus YLR085C, strain ARP6, hits give low values 1.03 | S. cerevisiae deletion strains, locus YLR262C, strain YPT6, hits give low values 0.954 | S. cerevisiae deletion strains, locus YML094W, strain GIM5, hits give low values 1.04 | S. cerevisiae deletion strains, locus YMR219W, strain ESC1, hits give low values 0.998 | S. cerevisiae deletion strains, locus YMR263W, strain SAP30, hits give low values 1 | S. cerevisiae deletion strains, locus YMR307W, strain GAS1, hits give low values 0.981 | S. cerevisiae deletion strains, locus YNL153C, strain GIM3, hits give low values 1.02 | S. cerevisiae deletion strains, locus YNL298W, strain CLA4 (second series), hits give low values 0.932 | S. cerevisiae deletion strains, locus YNL322C, strain KRE1, hits give low values 0.985 | S. cerevisiae deletion strains, locus YNR030W, strain Alg12, hits give low values 0.988 | S. cerevisiae deletion strains, locus YOL006C, strain TOP1, hits give low values 0.939 | S. cerevisiae deletion strains, locus YPL055C, strain LGE1, hits give low values 1.06 | S. cerevisiae deletion strains, locus YPL241C, strain CIN2, hits give low values 0.993 | S. cerevisiae deletion strains, locus YPR135W, strain CTF4, hits give low values 0.972 | S. cerevisiae strains, strain wild type, hits give low values 0.96
